Drawing on PubChem BioAssay (NCATS), this text covers Potency for 14 compounds.

Records with an inconclusive call do not appear. Active and inactive are the calls of the source. Calls follow the shape of the dose curve; as a rule, active = well fitted inhibition curve with a large enough effect; inconclusive = small, poorly fitted or top-dose-only effect; inactive = flat fitted curve, though single readings scatter.

Assay in all cases: qHTS profiling for inhibitors of Plasmodium falciparum proliferation (AID 504749); also: nearly all actives have a fitted effect of over 60% in size
Common to all, as to conditions: P. falciparum in erythrocytes, SYBR Green DNA, 72 h; series mostly up to 28.7 µM
Background: Quantitative high-throughput screening tests each substance at several concentrations.

One assay concerns CP269. The method, boiled down:
(§1)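 SYBR Green fluorescence of parasite DNA, read after lysis and overnight dark incubation, measured growth over 72 h in erythrocyte culture at 0.3% parasitemia and 2.5% hematocrit. Data normalised to DMSO and 0.29 uM artemisinin, with plate-drift correction.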

In a further assay the test system is CP286. In short, it runs like this:
as §1

For the next assay, the system named is CP291. The method, boiled down:
as §1

The subject of the next assay is CP297. The method, boiled down: as §1
The next assay concerns CP335. In short, it runs like this: as §1
In another assay the test system is DFO2036. The method, boiled down: as §1
The next assay concerns DIV14. In short, it runs like this:
as §1

A further assay concerns DIV17. The method, boiled down: as §1
For the next assay, the system named is Dd2. The method, boiled down:
as §1

The next assay concerns ECU. In short, it runs like this: as §1
The test system of a further assay is GB4. In short, it runs like this:
as §1

The test system of another assay is HB3. The method, boiled down: as §1
Another assay deals with ICS. The method, boiled down: as §1
The test system of the next assay is JCK. The method, boiled down:
as §1

The next assay deals with CP305. The method, boiled down:
as §1

Another assay relates to CP315. In short, it runs like this: as §1
The test system of the next assay is CP325. In short, it runs like this: as §1
In a further assay the test system is CP329. In short, it runs like this:
as §1

In a further assay the test system is FAB9. The method, boiled down: as §1
A further assay deals with DIV30. In short, it runs like this: as §1
Potency is read from the fitted curve at half-maximal effect.

Take `C1CCC(C(CC2CCCCN2)C2CCCCC2)CC1` (centres undefined): the Potency in the assay on CP269 is 13.5 µM (active); in the assay on CP286 it was 3.98 µM (active); in the assay with CP291, 12 µM (active); in the assay on CP297, 13.5 µM (active); with CP335, 9.53 µM (active); with DFO2036 it was 11.2 µM (active). For the same compound, the Potency with DIV14 is 3.79 µM (active); with DIV17 it was 3.38 µM (active); in the assay on Dd2 it was 12.6 µM (active); in the assay on ECU it was 5.01 µM (active); with GB4 it was 9.53 µM (active); in the assay with HB3, 11.2 µM (active). Also, the Potency in the assay on ICS is 1.12 µM (active); in the assay with JCK it was 12.6 µM (active).
In the case of `O=P(O)(O)C(O)(Cc1cccnc1)P(=O)(O)O`, the Potency result in the assay on CP269, in the assay on CP286, in the assay on CP291, in the assay with CP297, with CP305 and in the assay on CP315 was “inactive” throughout. The Potency result with CP325, in the assay with CP329, in the assay with CP335, in the assay with DFO2036, in the assay on DIV14 and with DIV17 was “inactive” throughout. Moreover, the Potency entry with Dd2, with ECU, with FAB9, with GB4, with HB3 and in the assay with ICS was “inactive” each time. Also, in the assay on JCK, the Potency result was “inactive”.
As for `CC(C)OC(=O)C(C(=O)OC(C)C)=C1SC=CS1`, the Potency entry in the assay on CP269, with CP286, in the assay with CP291, in the assay with CP297, in the assay on CP305 and in the assay on CP315 was “inactive” throughout. The Potency entry with CP325, with CP329, in the assay with DFO2036, in the assay on DIV17, in the assay on Dd2 and in the assay on ECU was “inactive” throughout. Further, the Potency result with FAB9, in the assay on GB4, with HB3, in the assay with ICS and in the assay with JCK was “inactive” each time.
As to `CC(C)(Sc1cc(C(C)(C)C)c(O)c(C(C)(C)C)c1)Sc1cc(C(C)(C)C)c(O)c(C(C)(C)C)c1`, the Potency result in the assay with CP269, in the assay with CP291, in the assay with CP297, with CP305, in the assay on CP325 and in the assay on CP329 was “inactive” throughout. Moreover, the Potency result with DFO2036, in the assay on DIV14, in the assay with DIV17, in the assay with DIV30, with Dd2 and with ECU was “inactive” each time. Moreover, the Potency result with FAB9, with GB4 and in the assay on JCK was “inactive” in each case. Besides, the values for the Potency in the assay on CP286, in the assay with CP335 and with ICS were 3.98 µM (active), 3.61 µM (active) and 3.16 µM (active), respectively.
Turning to `CNNCc1ccc(C(=O)NC(C)C)cc1`, the Potency entry in the assay with CP269, in the assay on CP286, in the assay with CP291, in the assay on CP297, in the assay on CP305 and in the assay with CP315 was “inactive” in each case. Moreover, the Potency result in the assay on CP325, with CP329, in the assay on CP335, with DFO2036, with DIV30 and with Dd2 was “inactive” in each case. The Potency entry with ECU, in the assay with FAB9, with GB4, in the assay on HB3 and with JCK was “inactive” each time.
On to `CCCc1cc(C(N)=S)ccn1`, for which the Potency entry in the assay on CP269, in the assay on CP286, with CP291, in the assay on CP305, in the assay on CP315 and with CP325 was “inactive” each time. Further, the Potency entry in the assay on CP329, in the assay with CP335, in the assay with DFO2036, in the assay with DIV14, in the assay on DIV17 and with DIV30 was “inactive” throughout. Further, the Potency result with Dd2, with ECU, in the assay with FAB9, in the assay on GB4, in the assay on HB3 and with ICS was “inactive” in each case. Moreover, the Potency result in the assay with JCK was “inactive”.
With `Cc1cccc(N(C)C(=S)Oc2ccc3ccccc3c2)c1`, the Potency result in the assay with CP269, in the assay on CP286, with CP291, in the assay on CP297, in the assay on CP305 and with CP315 was “inactive” each time. The Potency entry in the assay with CP325, in the assay on CP329, in the assay with CP335, in the assay with DFO2036, in the assay on DIV14 and with DIV17 was “inactive” in each case. Also, the Potency result with DIV30, in the assay on Dd2, with ECU, in the assay with FAB9, in the assay with GB4 and in the assay on HB3 was “inactive” in each case. For the same compound, the Potency result in the assay on ICS and with JCK was “inactive” each time.
With `CN1CCN(c2c(F)cc3c(=O)c(C(=O)O)cn(CCF)c3c2F)CC1`, the Potency result in the assay with CP269, in the assay on CP286, with CP291, with CP297, with CP305 and in the assay with CP315 was “inactive” in each case. Besides, the Potency entry in the assay with CP325, in the assay with CP329, in the assay with CP335, in the assay with DFO2036, in the assay on DIV17 and in the assay with DIV30 was “inactive” throughout. The Potency result in the assay with Dd2, with ECU, with FAB9, in the assay with GB4, with HB3 and in the assay with ICS was “inactive” in each case. Further, the Potency entry in the assay with JCK was “inactive”.
Consider `Cc1noc(NS(=O)(=O)c2ccc(N)cc2)c1C`, for which the Potency result with CP269, with CP286, with CP291, with CP297, in the assay on CP305 and in the assay with CP325 was “inactive” in each case. The Potency entry in the assay on CP329, in the assay on CP335, in the assay on DFO2036, in the assay with DIV14, in the assay with DIV17 and in the assay with DIV30 was “inactive” throughout. In addition, the Potency result in the assay with Dd2, in the assay on ECU, in the assay with FAB9, in the assay with GB4, in the assay on HB3 and in the assay with ICS was “inactive” in each case. The Potency entry in the assay with JCK is “inactive”.
With `CCn1cc(C(=O)O)c(=O)c2cc(F)c(N3CCN(C)CC3)cc21`, the Potency entry in the assay with CP269, in the assay with CP297, with CP315, in the assay on CP325, in the assay with CP329 and in the assay on DIV14 was “inactive” in each case. The Potency entry in the assay with DIV17, in the assay with DIV30, with FAB9, with GB4, with HB3 and in the assay with JCK was “inactive” each time. Also, the Potency in the assay on CP286 was 7.08 µM (active); in the assay with Dd2, 12.6 µM (active).
In the case of `CCC(C)(C)c1ccc(CC(C)CN2C[C@@H](C)O[C@@H](C)C2)cc1` (some centres undefined), the Potency result with CP269, in the assay on CP291, with CP297, in the assay with CP305, in the assay with CP315 and with CP325 was “inactive” throughout. In addition, the Potency entry with CP329, with CP335, with DFO2036, in the assay with DIV17, in the assay on DIV30 and in the assay with ECU was “inactive” in each case. Besides, the Potency entry with FAB9, in the assay with GB4 and with JCK was “inactive” in each case.
Take `CCn1cc(C(=O)O)c(=O)c2cc(F)c(N3CCNCC3)nc21`: the Potency entry with CP286, in the assay with CP297, in the assay with CP305, with CP315, in the assay with CP325 and in the assay on CP329 was “inactive” in each case. Moreover, the Potency entry in the assay on CP335, in the assay on DIV14, in the assay with DIV17, with DIV30, with ECU and in the assay on FAB9 was “inactive” throughout. The Potency entry with GB4, in the assay with HB3 and in the assay on JCK was “inactive” throughout.
As to `CC1=CC(=O)c2ccccc2C1=O`, the Potency result in the assay with CP269, in the assay with CP291, in the assay with CP297, with CP305, in the assay on CP315 and with CP325 was “inactive” throughout. The Potency entry in the assay with CP329, in the assay with CP335, in the assay with DFO2036, in the assay with DIV30, in the assay on Dd2 and in the assay with ECU was “inactive” throughout. The Potency result with FAB9, in the assay with HB3 and in the assay with JCK was “inactive” in each case.
For the compound `COC(=O)Nc1nc2ccc(C(=O)c3ccccc3)cc2[nH]1`, the Potency entry in the assay on CP286, in the assay with CP297, in the assay on CP315, in the assay with CP329, in the assay with CP335 and in the assay with DFO2036 was “inactive” throughout. The Potency result in the assay with DIV30, in the assay on Dd2, in the assay on ECU, in the assay with FAB9, in the assay on HB3 and in the assay with ICS was “inactive” each time. Further, the Potency entry with JCK is “inactive”.
